For assay [1], the target named is ATP-dependent translocase ABCB1 (Homo sapiens) (UniProt P08183). The assay can be described thus: MDR1 (ABCB1) efflux transporter inhibition, cell-based (AID 377; in the data active means fluorescence slope change above about 50%). Particulars: MDR1-expressing cells, fluorescent substrate accumulation slope; stronger effect = higher value; concentration not given here.
A short description of assay [2]: polyglutamine-triggered caspase-3 activation inhibitors, cell-based (AID 1583). The note with it: polyglutamine-induced caspase-3 activation, cell assay; stronger effect = higher value;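 tested at 10 µM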.
Assay [3] in a line: enhancers of glutamate uptake in motor neurons, MN-1 cell line (AID 1612).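 Further: tested at 1 µM final; 0% = mean of DMSO vehicle wells on each plate; positive means more glutamate uptake than control and negative means less.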 The note with it: MN-1 motor neuron cells, stronger effect = higher value.
Assay [4] can be described thus: suppressors of polyglutamine aggregation in yeast, 75Q-TubH (AID 1616). The note with it: S. cerevisiae 75Q-TubH polyglutamine aggregation suppression; stronger effect = higher value.
A short description of assay [5]: hESC survival regulators, cell-based (AID 493140).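 Further: cells exposed to compounds for four days before counting.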 The note with it: human embryonic stem cell survival screen; stronger effect = higher value.
The nature of assay [6]: rescue of polyQ-huntingtin neuronal dysfunction in worms, whole organism, C. elegans mechanosensory neurons, N-terminal huntingtin (AID 1599). Particulars: touch response, stronger effect = higher value.
The nature of assay [7]: reducers of polyQ inclusions in PC12 cells, cell-based, NGF-treated PC12, GFPQ80 (AID 1614).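 Further: lower means fewer inclusions and 0 means no inclusions at all.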 The note with it: PC12 NGF-treated GFP-polyQ80 inclusion reduction.
Assay [8] can be described thus: circadian clock period modulators, cell-based, LOPAC library, luminescence reporter (AID 2774).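 Further: values are relative to mean of DMSO wells on each plate.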 The note with it: circadian reporter cells, at 7 µM, actives lie on both sides.
The test system of assay [9] is Hepatitis C virus NS3 helicase. The assay can be described thus: HCV NS3 helicase inhibitors, primary screen, biochemical, fluorescence polarization, LOPAC1280 library (AID 687035; in the data active means inhibition above about 37%). The note with it: Purified HCV NS3 helicase, Cy5-dT15 ssDNA binding fluorescence polarization; stronger effect = higher value; concentration not given here.
Assay [10] is described as follows: Cy5 fluorescence quenching or enhancement artefacts, artefact control for HCV NS3 helicase inhibitor project, biochemical, LOPAC1280 (AID 687037). Particulars: Cy5-DNA-NS3h complex fluorescence interference counterscreen.
Assay [11] is described as follows: Cy5 fluorescence interference with SSB-bound oligo, artefact control for HCV NS3 helicase inhibitor project, biochemical, NIH Clinical Collection, E. coli SSB (AID 743268).
Assay [12] has as its system Hepatitis C virus NS3 helicase. The assay can be described thus: HCV NS3 helicase inhibitors, primary screen, biochemical, fluorescence polarization, NIH Clinical Collection (AID 743270). The note with it: NS3 helicase binding to Cy5-dT15 DNA, stronger effect = higher value, concentration not given here.
The nature of assay [13]: modulation of C. elegans fzo-1 (AID 1259413).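 Further: fzo-1 mutant C. elegans worms in liquid wells.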 Particulars: C. elegans fzo-1 modulator screen, mean read-out; stronger effect = higher value.
Assay [14] is described as follows: phospholipid biosynthesis inhibitors in animal cells, primary screen, cell-based, LOPAC library, screen 4 (AID 1347384). Particulars: phospholipid biosynthesis inhibition screen, at 10 µM.
A further assay has as its system F380Y. Kind of assay: modulators of BK channel variants, profiling panel, selectivity assay, cell-based, U2OS BacMam, thallium flux, beta subunits (AID 1259406;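 active means thallium flux through the channel raised or lowered by more than 3 SD from vehicle-only wells, actives on both sides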;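 further: initial slope of Thallos dye fluorescence rise after thallium is added; log ratio against the mean of 0.3% DMSO vehicle wells on the same plate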). The note with it: at 30 µM.
The next assay relates to F380Y/beta2Delta. The description is as above. Particulars: at 30 µM.
The next assay has as its system R275C. The assay is described as above. Particulars: at 30 µM.
Another assay deals with R275C/beta1. Described as above. The note with it: at 30 µM.
A further assay has as its system R275C/beta2Delta. The description is as above. Particulars: at 30 µM.
In assay [15] the test system is Aerobactin synthetase IucA (Klebsiella pneumoniae, hypervirulent). Kind of assay: IucA enzyme inhibition, biochemical, LOPAC library, absorbance readout (AID 1346212).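 Further: 100% = no compound wells and 0% = no enzyme wells.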 Particulars: IucA enzyme assay, absorbance (OD) readout; stronger effect = lower value;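 tested at 8 µM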.

Structures are written as SMILES. Where “and” joins values, the source holds several entries; their conditions need not be identical. Identical values can stand only once. Results filed as inconclusive are left out. For some of these results: Results with a measured potency or affinity are listed apart. Calls of active or inactive are those of the source. Unless noted, how the calls were made is not given here.

Sequence of ATP-dependent translocase ABCB1 (Homo sapiens) (P08183 whole entry, looked up): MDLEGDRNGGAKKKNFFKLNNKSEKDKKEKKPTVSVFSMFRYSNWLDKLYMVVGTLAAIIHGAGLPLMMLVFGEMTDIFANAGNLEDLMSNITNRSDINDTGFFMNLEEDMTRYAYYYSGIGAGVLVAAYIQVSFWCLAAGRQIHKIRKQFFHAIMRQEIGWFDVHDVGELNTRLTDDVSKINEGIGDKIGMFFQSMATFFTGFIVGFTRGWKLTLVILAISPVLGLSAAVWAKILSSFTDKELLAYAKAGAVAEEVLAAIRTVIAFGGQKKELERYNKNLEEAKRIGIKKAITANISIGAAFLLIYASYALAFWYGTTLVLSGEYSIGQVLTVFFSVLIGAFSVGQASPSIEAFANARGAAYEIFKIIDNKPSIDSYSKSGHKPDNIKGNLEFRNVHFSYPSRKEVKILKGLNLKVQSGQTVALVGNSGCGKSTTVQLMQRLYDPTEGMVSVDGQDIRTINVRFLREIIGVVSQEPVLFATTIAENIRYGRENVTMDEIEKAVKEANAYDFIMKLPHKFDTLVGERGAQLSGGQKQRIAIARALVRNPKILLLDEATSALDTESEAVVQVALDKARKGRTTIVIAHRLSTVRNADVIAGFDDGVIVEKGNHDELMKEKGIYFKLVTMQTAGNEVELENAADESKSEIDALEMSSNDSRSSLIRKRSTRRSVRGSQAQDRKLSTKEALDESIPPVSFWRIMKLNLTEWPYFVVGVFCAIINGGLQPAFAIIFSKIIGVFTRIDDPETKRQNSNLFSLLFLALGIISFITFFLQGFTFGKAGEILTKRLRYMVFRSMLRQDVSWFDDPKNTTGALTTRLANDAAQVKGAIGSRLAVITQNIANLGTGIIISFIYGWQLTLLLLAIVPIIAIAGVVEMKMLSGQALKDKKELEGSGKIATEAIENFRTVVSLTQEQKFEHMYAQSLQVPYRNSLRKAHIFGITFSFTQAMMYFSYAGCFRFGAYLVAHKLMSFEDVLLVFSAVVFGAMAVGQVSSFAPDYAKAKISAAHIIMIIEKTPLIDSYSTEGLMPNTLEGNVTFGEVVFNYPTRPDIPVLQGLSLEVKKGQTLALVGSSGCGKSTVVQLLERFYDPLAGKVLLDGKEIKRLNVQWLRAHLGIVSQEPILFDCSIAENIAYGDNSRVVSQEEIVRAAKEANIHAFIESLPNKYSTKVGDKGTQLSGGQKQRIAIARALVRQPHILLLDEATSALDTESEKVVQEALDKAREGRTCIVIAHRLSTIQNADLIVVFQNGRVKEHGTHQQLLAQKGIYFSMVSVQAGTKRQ

On to `Clc1ccc(C(OCCN2CCCCC2)c2ccccc2)cc1` (configuration not stated), for which the fluorescence slope change in assay [1] was 54.5% (active). Also, the inhibition in assay [2] stood at 4.2%. The glutamate uptake change in [3] is 29.4%. In addition, the aggregation suppression score in assay [4] stood at 1.4. Also, in assay [5], the survival is 3.58 (inactive).

With `CC(=O)NC1CCSC1=O` (configuration not stated), in assay [5], the survival is 5.75 (inactive).

On to `CCC1(CC)C(=O)C=CNC1=O`, for which, in [1], the fluorescence slope change was 54.5% (active). Besides, the inhibition in assay [2] was 13.3% and -20.6%. In addition, the rescue above control in assay [6] is 1.62 and 19.3. The glutamate uptake change in assay [3] was -11.1% and -15%. Besides, the inclusion score in assay [7] turned out to be 2. In addition, the aggregation suppression score in assay [4] is 0.581 and 1.33. The survival in assay [5] was 10.8 (inactive).

In the case of `Oc1cccc2cccnc12`, in assay [2], the inhibition is -67%. This compound also yielded a rescue above control in assay [6] of 8.29. Further, the glutamate uptake change in assay [3] is 53.7%. The same compound displayed an aggregation suppression score in assay [4] of 0.00802.

Take `CNCC(O)c1ccc(O)cc1` (configuration not stated): the period change in [8] was -0.045 h (inactive). The survival in assay [5] is 2.92 (inactive). Also, the inhibition in [9] is -2% (inactive); in assay [12], -1.09% (inactive). Moreover, the fluorescence ratio (interference) in assay [10] was 1 (inactive). For the same compound, in assay [11], the fluorescence ratio is 0.99 (inactive). Moreover, in assay [13], the mean signal is 258 (inactive). In assay [14], the result was inactive. Besides, the log fold change Tl+ flux was -0.0218 (inactive) in the assay on F380Y; 0.0172 (inactive) in the assay with F380Y/beta2Delta; -0.0246 (inactive) with R275C; 0.022 (inactive) in the assay on R275C/beta1; 0.0197 (inactive) in the assay with R275C/beta2Delta.

On to `C[N+]1(CCC(C(N)=O)(c2ccccc2)c2ccccc2)CCCCC1`, for which, in assay [11], the fluorescence ratio was 1.01 (inactive). Moreover, the inhibition in assay [12] was -1.98% (inactive). For the same compound, the mean signal in assay [13] was 231 (inactive). The log fold change Tl+ flux is 0.00354 (inactive) in the assay on F380Y; 0.00809 (inactive) in the assay with F380Y/beta2Delta; -0.0159 (inactive) in the assay on R275C; -0.0271 (inactive) in the assay on R275C/beta1; -0.0181 (inactive) in the assay on R275C/beta2Delta.

Take `C#CCN(C)[C@H](C)Cc1ccccc1`: the fluorescence slope change in assay [1] was -18.7% (inactive). In addition, the survival in [5] is 12.8 (inactive). In addition, the fluorescence ratio in [11] is 0.95 (inactive) and 0.99 (inactive). Moreover, in [12], the inhibition is -5.15% (inactive) and -7.73% (inactive). Also, the mean signal in assay [13] is 258 (inactive). In addition, the log fold change Tl+ flux in the assay with F380Y is 0.00891 (inactive); with F380Y/beta2Delta it was -0.0258 (inactive); in the assay with R275C it was -0.00358 (inactive); in the assay with R275C/beta1 it was 0.0188 (inactive); in the assay with R275C/beta2Delta, -0.0448 (inactive).

On to `CC[C@@H](CO)NC(=O)[C@@H]1C=C2c3cccc4c3c(cn4C)C[C@H]2N(C)C1`, for which the period change in assay [8] was 0.11 h (inactive). For the same compound, the fluorescence ratio (interference) in [10] is 1 (inactive). Further, in assay [15], the remaining activity was 112% (inactive). Moreover, the compound was classed as inactive in assay [14].

As for `NN=C(N)N`, the period change in [8] was -0.015 hour (inactive) and -0.1 hour (inactive). Besides, the inhibition in [9] is -1% (inactive) and -5% (inactive). For the same compound, in assay [10], the fluorescence ratio (interference) is 1 (inactive) and 0.9 (inactive). Besides, the remaining activity in assay [15] is 111% (inactive) and 119% (inactive). Moreover, the result in [14] was inactive.

As to `O=P1(NCCCl)OCCCN1CCCl` (configuration not stated), the survival in assay [5] was 3.83 (inactive).

As for `Oc1cc(Cl)ccc1Oc1ccc(Cl)cc1Cl`, in assay [11], the fluorescence ratio is 1.01 (inactive). The inhibition in assay [12] was 2.27% (inactive). For the same compound, in assay [13], the mean signal is 192 (inactive). In addition, the log fold change Tl+ flux was -0.452 (active) in the assay on F380Y; -0.343 (active) in the assay on F380Y/beta2Delta; -0.105 (active) in the assay with R275C; -0.254 (active) in the assay on R275C/beta1; -0.148 (active) in the assay on R275C/beta2Delta.

Turning to `NC1=NC(=O)C(c2ccccc2)O1` (configuration not stated), in [11], the fluorescence ratio was 1.02 (inactive). The inhibition in [12] was 2.77% (inactive). For the same compound, the mean signal in [13] was 245 (inactive). In addition, the log fold change Tl+ flux in the assay with F380Y is -0.012 (inactive); in the assay on F380Y/beta2Delta it was -0.0196 (inactive); with R275C, 0.00173 (inactive); in the assay on R275C/beta1, 0.00542 (inactive); in the assay with R275C/beta2Delta, -0.00885 (inactive).

As to `CCN(CC)CCOC(=O)C(O)(c1ccccc1)c1ccccc1`, the fluorescence ratio in assay [11] is 0.99 (inactive). Moreover, the inhibition in [12] is -1.19% (inactive). Besides, in assay [13], the mean signal is 281 (inactive). Further, the log fold change Tl+ flux in the assay with F380Y is 0.0198 (inactive); in the assay on F380Y/beta2Delta it was 0.0439 (inactive); with R275C, -0.0214 (inactive); in the assay with R275C/beta1, -0.0156 (inactive); in the assay on R275C/beta2Delta, 0.0436 (inactive).

These data come from PubChem BioAssay.
